# Test results from PubChem BioAssay.
# “And” between values parts separate entries of the source, which are not always exact repeats. Equal entries are not always repeated. For part of these data: Entries with a potency or affinity are not part of this list. The source made the active and inactive calls. Unless noted, the rule behind the calls is not given here.
# Legend:
# [1] = blockers of polyQ-driven CASP3 activation – cell-based (AID 1583); details: polyglutamine-induced caspase-3 activation, cell assay; stronger effect = higher value;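 tested at 10 µM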
# [2] = yeast 75Q aggregation reduction – 75Q-TubU reporter (AID 1593); details: Yeast 75Q polyglutamine aggregation reporter
# [3] = restoration of touch response, mutant HTT neurons – whole organism, C. elegans mechanosensory neurons, N-terminal huntingtin (AID 1599); details: C. elegans polyQ-huntingtin mechanosensory neurons, stronger effect = higher value
# [4] = blockers of cytochrome c efflux from mitochondria – biochemical, purified mitochondria (AID 1603); details: stronger effect = lower value;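 note: mouse liver mitochondria challenged with calcium chloride; signal normalized to the plate average as 100%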
# [5] = polyglutamine aggregate formation blockers (AID 1604); details: polyglutamine-induced protein aggregation inhibition assay; stronger effect = higher value; tested at 2.5 µM
# [6] = glutamate transport activators, MN-1 cells, MN-1 cell line (AID 1612); details: MN-1 motor neuron cells, stronger effect = higher value;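 note: tested at 1 µM final; 0% = mean of DMSO vehicle wells on each plate; positive means more glutamate uptake than control and negative means less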
# [7] = 75Q-TubH aggregate inhibition, S. cerevisiae, yeast (AID 1616); details: S. cerevisiae 75Q-TubH polyglutamine aggregation suppression; stronger effect = higher value
# [8] = compounds altering circadian rhythm period length – cell-based, LOPAC library, luminescence reporter (AID 2774); details: circadian reporter cells, at 7 µM, actives lie on both sides;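 note: values are relative to mean of DMSO wells on each plate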
# [9] = compounds altering Cy5-DNA-NS3h complex signal – biochemical, LOPAC1280, artefact control for HCV NS3 helicase inhibitor project (AID 687037); details: Cy5-DNA-NS3h complex fluorescence interference counterscreen
# [10] = blockers of cellular phospholipid synthesis – cell-based, LOPAC library, screen 4, primary screen (AID 1347384); details: animal cells, phospholipid biosynthesis inhibition screen; at 10 µM
# [11] = signal quenchers or enhancers, Cy5 substrate/SSB – biochemical, NIH Clinical Collection, E. coli SSB, artefact control for HCV NS3 helicase inhibitor project (AID 743268); details: Cy5-oligo bound E. coli SSB, fluorescence interference
# [12] = tested on: Hepatitis C virus NS3 helicase; test: blockers of NS3h binding to DNA – biochemical, fluorescence polarization, NIH Clinical Collection, primary screen (AID 743270); details: NS3 helicase binding to Cy5-dT15 DNA, stronger effect = higher value, concentration not given here
# [13] = target: Single-stranded DNA-binding protein (Escherichia coli (strain K12)) (UniProt P0AGE0); test: SSB-ssDNA binding inhibitors – biochemical, fluorescence polarization, NIH Clinical Collection, counter-screen for HCV NS3 helicase inhibitor project (AID 743271; in the data active = inhibition above about 28%); details: E. coli SSB-DNA binding, stronger effect = higher value, concentration not given here
# [14] = compounds distorting NS3 helicase fluorescence signal – biochemical, NIH Clinical Collection, artefact control for HCV NS3 helicase inhibitor project (AID 743272); details: fluorescence interference counterscreen, HCV NS3 helicase assay; stronger effect = lower value;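 note: HCV NS3 helicase with a Cy5 labelled single stranded DNA probe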
# [15] = tested on: Hepatitis C virus NS3 helicase; test: blockers of NS3h binding to ssDNA – biochemical, fluorescence polarization, LOPAC1280 library, primary screen (AID 687035; in the data active = inhibition above about 37%); details: Purified HCV NS3 helicase, Cy5-dT15 ssDNA binding fluorescence polarization; stronger effect = higher value; concentration not given here
# [16] = growth inhibition, single agent or in combination, cell-based, chromothripsis tumors, cisplatin or BGB combos (AID 1671449; in the data active = inhibition above about 80%;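 note: cells exposed for 96 hours; 0% = vehicle DMSO and 100% = killing by high DMSO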); details: LFS_MB_P medulloblastoma cells
# [17] = growth inhibition, single agent and combos, cell-based, chromothripsis tumors, cisplatin or BGB combos (AID 1671450; in the data active = inhibition above about 80%;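 note: cells exposed to compound for four days; 0% = vehicle DMSO and 100% = cell killing by high DMSO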); details: HDN33 neuroblastoma cells, stronger effect = higher value
# [18] = growth inhibition, single agents and combos, HTB85, cell-based, BGB or cisplatin IC20 combos, synergistic combos for chromothripsis tumors (AID 1671453; in the data active = inhibition above about 80%;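 note: cells exposed for 96 hours before readout; 0% = vehicle DMSO and 100% = high DMSO killing control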); details: HTB85 osteosarcoma cells, drug combinations, stronger effect = higher value
# [19] = growth inhibition, MDA-MB-436, cell-based, BGB or cisplatin combos, synergistic combos for chromothripsis tumors (AID 1671458); details: MDA-MB-436 breast carcinoma growth inhibition, drug combinations, stronger effect = higher value;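 note: cells exposed for 96 hours; 0% = vehicle DMSO and 100% = killing by high DMSO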
# [20] = BT084 cell growth, single and combined drugs, ICGC_MB145, cisplatin and BGB IC40 combos (AID 1671461; in the data active = inhibition above about 80%;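 note: cells exposed to drugs for 96 hours; 0% = vehicle DMSO and 100% = high DMSO full killing control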); details: BT084 medulloblastoma cells, drug combinations, stronger effect = higher value
smiles,measurement,setting,value
CC(C)OC(=O)C(C)(C)Oc1ccc(C(=O)c2ccc(Cl)cc2)cc1,inhibition,[1],-9.13%
same,score,[2],-2.53
same,rescue above control,[3],27.1
same,cytochrome c release ratio,[4],1.27
same,inhibition of aggregation,[5],59%
same,glutamate uptake change,[6],-24.1%
same,aggregation suppression score,[7],0.0671
same,period change,[8],0.08 h (inactive)
same,fluorescence ratio (interference),[9],1.1 (inactive)
same,outcome,[10],inactive
COCCCOc1ccnc(CS(=O)c2nc3ccccc3[nH]2)c1C (centres undefined),fluorescence ratio,[11],0.94 (inactive)
same,inhibition,[12],-6.33% (inactive)
same,inhibition,[13],0.39% (inactive)
same,fluorescence ratio,[14],0.94 (inactive)
CN/C(=C\[N+](=O)[O-])NCCSCc1ccc(CN(C)C)o1,inhibition,[1],6.1%
same,score,[2],1.61
same,rescue above control,[3],-10.5
same,cytochrome c release ratio,[4],0.8
same,inhibition of aggregation,[5],71.9%
same,glutamate uptake change,[6],-10.5%
same,aggregation suppression score,[7],1.66
same,period change,[8],0.16 h (inactive)
same,inhibition,[15],-3% (inactive)
same,fluorescence ratio (interference),[9],0.9 (inactive)
same,fluorescence ratio,[11],0.103 (active)
same,inhibition,[12],0.45% (inactive)
same,inhibition,[13],6.39% (inactive)
same,fluorescence ratio,[14],0.89 (inactive)
same,outcome,[10],inactive
CCn1cc(C(=O)O)c(=O)c2ccc(C)nc21,inhibition,[1],1.35%
same,score,[2],0.74
same,rescue above control,[3],-12.9
same,cytochrome c release ratio,[4],0.84
same,inhibition of aggregation,[5],54.5%
same,glutamate uptake change,[6],-15.5%
same,aggregation suppression score,[7],0.277
same,fluorescence ratio,[11],1.03 (inactive)
same,inhibition,[12],-0.45% (inactive)
same,inhibition,[13],-2.76% (inactive)
same,fluorescence ratio,[14],0.97 (inactive)
same,outcome,[10],inactive
same,inhibition,"[16]; at 0.5 µM, stronger effect = higher value",-12.4% (inactive) and -25.4% (inactive)
same,inhibition,"[16]; measured here: combination with BGB IC20, at 0.005 µM",-22.2% and -24.5%
same,inhibition,"[16]; measured here: combination with BGB IC40, at 0.005 µM",11.9% and -5.77%
same,inhibition,"[16]; measured here: combination with BGB IC40, at 0.05 µM",1.93% and -7.94%
same,inhibition,"[16]; measured here: combination with cisplatin, at 0.5 µM, stronger effect = higher value",-11.7% and -31.6%
same,inhibition,"[16]; measured here: combination with cisplatin, at 5 µM, stronger effect = higher value",-6.26% and -18.6%
same,inhibition,"[17]; BGB combo, at 5 µM",-4.41% and 16.2%
same,inhibition,[17]; at 0.5 µM,3.94% (inactive) and 4.3% (inactive)
same,inhibition,"[17]; cisplatin combo, at 5 µM",-15% and -2.27%
same,inhibition,"[17]; measured here: with BGB IC20 combination, at 0.5 µM",-7.56% and 11.7%
same,inhibition,"[17]; measured here: with cisplatin IC20 combination, at 0.5 µM",7.18% and 9.4%
same,inhibition,"[17]; single agent, at 5 µM",11.6% and -22.5%
same,inhibition,[18]; at 0.5 µM,-2.77% (inactive) and -11% (inactive)
same,inhibition,"[18]; measured here: with BGB IC20, at 0.5 µM",-12.2% and -35.2%
same,inhibition,"[18]; measured here: with BGB IC20, at 5 µM",-14.2% and -15.8%
same,inhibition,"[18]; measured here: with cisplatin IC20, at 0.5 µM",-1.63% and -0.143%
same,inhibition,"[18]; measured here: with cisplatin IC20, at 5 µM",17.1% and -0.249%
same,inhibition,"[18]; single agent, at 5 µM",22.3% and -3.38%
same,inhibition,[19]; at 0.5 µM,-9.6% (inactive) and -19.2% (inactive)
same,inhibition,"[19]; measured here: BGB combination, at 0.5 µM",-10.5% and -16.3%
same,inhibition,"[19]; measured here: BGB combination, at 5 µM",-0.497% and -4.71%
same,inhibition,"[19]; measured here: cisplatin combination, at 0.5 µM",-19.6% and -33.6%
same,inhibition,"[19]; measured here: cisplatin combination, at 5 µM",-0.491% and -16.4%
same,inhibition,[20]; at 0.5 µM,-9.05% (inactive) and -29.1% (inactive)
same,inhibition,"[20]; cisplatin combination, at 0.5 µM",-8.44% and -23.5%
same,inhibition,"[20]; cisplatin combination, at 5 µM",-55.2% and -59.3%
same,inhibition,"[20]; measured here: BGB IC40 combination 0.05 uM, at 0.05 µM",10.8% and -9.88%
same,inhibition,"[20]; single agent, at 5 µM",-16.7% and -23%
